D2 ag-1: agonists of human D2 dopamine receptor (beta-arrestin) | P14416 | DiscoveRx PathHunter D2 beta-arrestin, luminescence, 90 min; 100% = 57 uM dopamine signal | activation, % (no concentration beside the values) | 360,000 compounds, 0.084% hits | AID 624465; in the data active = activation above about 40%
Target sequence (P14416 whole entry, looked up): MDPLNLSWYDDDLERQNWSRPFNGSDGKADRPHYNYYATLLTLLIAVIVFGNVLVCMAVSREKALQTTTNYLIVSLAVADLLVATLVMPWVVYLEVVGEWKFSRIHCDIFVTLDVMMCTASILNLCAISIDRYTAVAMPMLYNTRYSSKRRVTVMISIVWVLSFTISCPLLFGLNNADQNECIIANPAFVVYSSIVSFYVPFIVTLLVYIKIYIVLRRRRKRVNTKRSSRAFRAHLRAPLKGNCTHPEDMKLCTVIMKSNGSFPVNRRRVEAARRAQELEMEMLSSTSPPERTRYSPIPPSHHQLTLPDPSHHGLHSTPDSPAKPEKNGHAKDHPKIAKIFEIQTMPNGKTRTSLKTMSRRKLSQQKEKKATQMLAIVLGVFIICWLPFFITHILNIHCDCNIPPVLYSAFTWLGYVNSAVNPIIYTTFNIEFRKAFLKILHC
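Agonist mode: compounds alone added to overnight-plated D2 PathHunter cells for 90 min at 37 C, with 57 uM final dopamine (EC100) defining full response. Beta-arrestin recruitment detected by chemiluminescent reagent, read after 1 h at ambient temperature.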
D2 PAM-1: positive allosteric modulators of human D2 dopamine receptor; HEK293 T-REx D2, calcium flux, EC20 dopamine potentiation; potentiation, % at 10 µM; 340,000 compounds, 0.34% hits; AID 485347;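 active = potentiation over 3 SD above the plate norm, cut at about 30% in these data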; also: 0% is about no effect
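Using a no-wash calcium dye in inducible, force-coupled HEK293 Trex cells expressing D2, we tracked fluorescence each second for 180 s after compound, then for 180 s after EC20 dopamine to detect augmented signalling.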
LDHA inh: LDHA (human) enzyme inhibition | P00338 | purified LDHA, NADH/diaphorase-resazurin fluorescence; hits give low values | activity change, % (values are at about 110 or 230 µM) | 480,000 compounds, 0.15% hits | AID 1347041; in the data active = activity change below about -30%;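 also: plate controls were DMSO wells for no effect and wells without enzyme for full effect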
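Remaining NADH was detected by diaphorase (0.133 mg/mL) converting 37 µM resazurin to fluorescent resorufin, read at 0 and 20 minutes. The preceding 5-minute room-temperature reaction used 2 nM LDHA, 0.2 mM sodium pyruvate and 0.06 mM NADH at pH 7.4.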
D2 antag: D2 dopamine receptor (human) antagonism; HEK293 TREx D2 cells, calcium flux, dopamine EC80; AID 485344; P14416; inhibition, % at 10 µM; 340,000 compounds, 2% hits; in the data active = inhibition above about 30%; inactive = below that, where a call was filed; also: 0% is about no effect
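Antagonism is scored as inhibition of an EC80 dopamine-evoked calcium signal in a force-coupled, tetracycline-inducible HEK293 T-REx D2 line, with compound present 180 s before agonist.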
D2 PAM-2: positive allosteric modulators of human D2 dopamine receptor; 360,000 compounds, 0.23% hits; potentiation, % (no concentration beside the values); DiscoveRx D2 beta-arrestin cells, luminescence, 90 min; 100% = 57 uM dopamine signal; AID 624464; P14416; in the data active = potentiation above about 50%
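D2 cells co-treated with compound plus 50 nM dopamine (EC20) for 90 min at 37 deg C to detect potentiation. Beta-arrestin recruitment was read as enzyme-fragment luminescence after 1 h at ambient temperature. Full response was set by 57 uM dopamine.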
D2 ag-2: D2 dopamine receptor (human) agonism; 340,000 compounds, 0.53% hits; activation, % at 2 µM; AID 485358; P14416; HEK293 T-REx D2 cells, calcium flux agonist mode;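 active = activation over 3 SD above normal in the single-dose calcium agonist read, cut at about 30% in these data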; also: 0% is about no effect
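Agonism is scored from calcium flux in a force-coupled, inducible HEK293 cell line expressing D2, read kinetically for 180 s after compound addition against dopamine controls.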
Active calls of the source: *; . = not tested or not shown. In the library only some 2.1% were active in any assay of this set; here they are far more common.

SMILES	D2 ag-1	D2 PAM-1	LDHA inh	D2 antag	D2 PAM-2	D2 ag-2
COc1ccccc1Nc1nc(-c2sc(N)nc2C)cs1	1	8	4	38*	-17	0
Cc1cc(NC(=O)CSc2ccccc2)no1	-2	6	3	2	-22	-1
CCn1cc(S(=O)(=O)CC(=O)Nc2ccc3c(c2)OCCO3)c2ccccc21	12	7	10	11	53*	-1
Cc1cc(/C=C(\C#N)C(=O)NCc2ccccc2)cc(C)c1O	-3	-20	-7	9	-16	-1
CN1C(=O)/C(=C\c2ccc(N(C)C)cc2)OC1=S	-1	-20	-3	47*	-4	86*
COc1ccc(-c2cc(C(F)(F)F)nc(N3CCCCCC3)n2)cc1	-5	-3	-5	24	-9	1
CCCCn1c(CCC(=O)O)ccc1-c1cccs1	0	-16	0	40*	-9	0
CC(NC(=O)c1cc(Cl)nc(Cl)c1)C1CC2CCC1C2 (stereo not given)	.	.	-1	.	.	.
COc1ccccc1N1CCN(Cc2cnc3ccc(Cl)cn23)CC1	-4	-29	-1	55*	-9	-1
COc1ccc2c(c1)c(C(C(=O)O)N1CCN(Cc3cccnc3)CC1)cn2CCC(=O)O (stereo not given)	.	.	2	.	.	.
Cc1cc(C(C)(C)C)ccc1OCCOCCN1CCCC1	-2	-16	-11	4	-18	-1
CC(CCC(C)C(C)(C)C)[C@@H]1CC[C@H]2C3C[C@H](OS(O)(=S)=S)[C@H]4C[C@H](OS(O)(=S)=S)[C@@H](OS(O)(=S)=S)C[C@]4(C)[C@H]3CC[C@]12C (stereo not given in full) (tested in a mixture with another compound)	-1	.	-94*	.	-6	.
O=C(NCCN1CCOCC1)c1cccc(Cl)c1	-3	-16	-3	33*	-9	2
CCN1C(=O)c2cccc3c(N)ccc(c23)C1=O	14	-9	7	61*	2	151*
CCOC(=O)CSc1nc2c(c(=O)[nH]c(=O)n2C)n1C(C)C	.	.	10	.	.	.
CN(C)CCCN1c2ccccc2Sc2ccc(C(F)(F)F)cc21	4	-29	-13	95*	-22	1
COc1ccc(/C=N/NC(=O)COc2cccc3ccccc23)c(C(=O)O)c1OC	0	40*	8	-21	2	0
O=C(N/N=C/c1cc2c(cc1Br)OCO2)c1ccccn1	-2	1	-3	15	1	-1
Cc1nc(Nc2nc(C(C)C)cc(=O)[nH]2)nc2c(C)cccc12	.	.	9	.	.	.
COc1cccc(/C(O)=C2/C(=O)C(=O)N(c3ccccn3)C2c2ccc(OC)c(OC)c2)c1 (stereo not given)	0	-9	0	32*	3	1
Cc1c(C(=O)NCc2ccccc2CN2CCCC2)oc2ccc(F)cc12	-1	-26	-1	58*	-3	0
Cc1ccc(N2CC(C(=O)Nc3cccnc3)CC2=O)cc1C (stereo not given)	-3	-5	-4	31*	-3	0
Cc1ccc(C)c(NC(=O)CN(C)C(=O)c2ccc3c(=O)n4c(nc3c2)CCC4)c1	-1	-27	-2	33*	-29	0
CCN(CC)S(=O)(=O)c1cc(C(=O)OCC(=O)NC2CCCc3ccccc32)ccc1C (stereo not given)	-3	4	0	37*	-17	0
COc1ccc(NC(=O)CCc2nc3cc(Cl)ccc3n(CC(C)C)c2=O)cc1	.	.	-6	.	.	.
CCOc1ccc2[nH]c(=O)c(CN(CCO)Cc3nnnn3CCc3ccccc3)cc2c1	-4	-7	1	39*	-9	0
Cc1cnc(NC(=O)C(C)N2CCN(C)CC2)s1 (stereo not given)	-8	1	-31*	0	-5	1
CN1CCN(C(=O)CSc2nc(-c3ccco3)cc(C(F)(F)F)n2)CC1	1	-6	-7	-15	-15	-1
CC(=O)c1ccc(OCC(O)CN2CCN(CC(O)COc3ccc(C(C)=O)cc3)CC2)cc1 (stereo not given)	-1	-1	-2	-11	1	0
COC(=O)c1ccc(C)c(NC(=O)CCc2ccc(OC)cc2)c1	0	-3	0	-11	-7	-1
